This note sets out measurements from PubChem BioAssay (Tox21).

For experiment [1], the target named is Estrogen receptor (Homo sapiens) (UniProt P03372). Description: qHTS assay to identify small molecule antagonists of the estrogen receptor alpha (ER-alpha) signaling pathway (AID 743069; active = well fitted curve in the direction sought with a large enough effect in the signal ratio in the repeat runs, not every such curve was filed as active; the % refers to the signal ratio). An outline of the steps: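 Estradiol-stimulated ER-alpha-UAS-bla HEK293 cells, 18 hr compound exposure at 37C. LiveBLAzer B/G substrate, 2 hr RT, fluorescence read.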
Experiment [2] in a line: qHTS assay to identify small molecule antagonists of the estrogen receptor alpha (ER-alpha) signaling pathway - cell viability counter screen (AID 743074; calls by dose curve;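 also: HEK293 cells carrying ER-alpha-UAS-bla reporter stimulated with 17beta-estradiol; nearly all actives have a fitted effect of over 45% in size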).
In experiment [3] the target is Estrogen receptor (Homo sapiens) (UniProt P03372). Put plainly: qHTS assay to identify small molecule agonists of the estrogen receptor alpha (ER-alpha) signaling pathway (AID 743075; calls by dose curve;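 also: HEK293 GripTite cells with ER-alpha and UAS-driven beta-lactamase reporter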).
Experiment [4] shares this target. Description: qHTS assay to identify small molecule agonists of the estrogen receptor alpha (ER-alpha) signaling pathway using the BG1 cell line (AID 743079). Also: nearly all actives have a fitted effect of over 20% in size. Also: potency is read from the fitted curve at half-maximal effect.
Experiment [5] is described as follows: qHTS assay to identify small molecule antagonists of the estrogen receptor alpha (ER-alpha) signaling pathway using the BG1 cell line (AID 743080; calls by dose curve;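 also: BG1 cells stimulated with 17beta-estradiol alongside compound; series mostly up to about 70 µM; nearly all actives have a fitted effect of over 25% in size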). The method, boiled down:
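Luciferase inhibition measured with ONE-Glo after 30 min at RT in BG1Luc4E2 cells given test compounds and 17beta-estradiol for 21.5 h at 37 C; CellTiter-Fluor viability read in the same wells beforehand.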

Experiment [6] can be described thus: qHTS assay to identify small molecule antagonists of the estrogen receptor alpha (ER-alpha) signaling pathway using the BG1 cell line - cell viability counter screen (AID 743081).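 Also: compound given together with 17beta-estradiol as the ER stimulus; series mostly up to about 70 µM; nearly all actives have a fitted effect of over 45% in size.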
The next experiment concerns the target Aromatase (Homo sapiens) (UniProt P11511). Description: qHTS assay to identify aromatase inhibitors (AID 743083). Also: series mostly up to about 70 µM; nearly all actives have a fitted effect of over 55% in size.
Experiment [7] in a line: qHTS assay to identify aromatase inhibitors - cell viability counter screen (AID 743084).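 Also: cells stimulated with testosterone during compound exposure; nearly all actives have a fitted effect of over 55% in size.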
Experiment [8] addresses Aryl hydrocarbon receptor (Homo sapiens) (UniProt P35869). Description: qHTS assay to identify small molecule that activate the aryl hydrocarbon receptor (AhR) signaling pathway (AID 743085). Also: nearly all actives have a fitted effect of over 15% in size. Also: potency is read from the fitted curve at half-maximal effect.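 As to activation: HG2L7.5c1 human HepG2 liver cells with stably integrated DRE-driven firefly reporter; series mostly up to about 70 µM.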 The method, boiled down:
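Reporter assay in engineered HepG2 line HG2L7.5c1, whose plasmid carries twenty dioxin responsive elements upstream of firefly luciferase. Treatment lasted 24 h at 37C; ONE-Glo luminescence gauged induction.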

A short description of experiment [9]: qHTS assay to identify small molecule that activate the aryl hydrocarbon receptor (AhR) signaling pathway - cell viability counter screen (AID 743086).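 Also: HepG2 liver cells carrying the AhR DRE luciferase reporter; series mostly up to about 70 µM; nearly all actives have a fitted effect of over 45% in size.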 An outline of the steps:
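HepG2-AhR-luc (HG2L7.5c1) cells, 4000/well, were preincubated 5 h at 37C, exposed to compound in qHTS format for 24 hr at 37C, then given CellTiter-Fluor for 30 min; viability was read as fluorescence in the reporter wells.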

Experiment [10] has as its target Peroxisome proliferator-activated receptor gamma (Homo sapiens) (UniProt P37231). Put plainly: qHTS assay to identify small molecule antagonists of the peroxisome proliferator-activated receptor gamma (PPARg) signaling pathway (AID 743191; calls by dose curve; also: series mostly up to about 63 µM; nearly all actives have a fitted effect of over 30% in size). An outline of the steps:
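GeneBLAzer PPARg UAS-bla HEK293H cells carrying a UAS-driven beta-lactamase reporter were plated at 3000 cells/well, preincubated 5 h at 37C, then given compound for 17 h at 37C; LiveBLAzer B/G FRET substrate was read after 1 h at room temperature.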

A short description of experiment [11]: qHTS assay to identify small molecule antagonists of the peroxisome proliferator-activated receptor gamma (PPARg) signaling pathway - cell viability counter screen (AID 743194). Also: nearly all actives have a fitted effect of over 55% in size. The method, boiled down: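 PPARg-UAS-bla HEK293H cells were plated, rested 5 h at 37 C, then treated with compounds plus rosiglitazone (50 nM final) for 17 h at 37 C; viability was then read by CellTiter-Glo luminescence after 30 min at room temperature.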

Experiment [12] is described as follows: qHTS assay for small molecule agonists of the antioxidant response element (ARE) signaling pathway (AID 743202; active = well fitted activation curve with a large enough effect in the signal ratio in the repeat runs, not every such curve was filed as active; the % refers to the signal ratio). The method, boiled down:
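Compounds delivered in DMSO to ARE-bla HepG2 cells (2,000 cells/well, pre-incubated 5 h) and left 16 h at 37 C. LiveBLAzer B/G FRET substrate then added for 2 h at RT before fluorescence reading.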

Experiment [13] is described as follows: qHTS assay for small molecule agonists of the antioxidant response element (ARE) signaling pathway - cell viability counter screen (AID 743203; calls by dose curve; also: nearly all actives have a fitted effect of over 55% in size). The method, boiled down: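 Seeded at 2,000 cells/well, ARE-bla HepG2 cells were incubated 5 hrs before compound addition. After 16 hrs of treatment at 37C with 5% CO2, CellTiter-Glo reagent was added and luminescence read 30 min later.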

Experiment [14] can be described thus: qHTS assay for small molecule activators of the heat shock response signaling pathway - cell viability counter screen (AID 743209). Also: nearly all actives have a fitted effect of over 50% in size. An outline of the steps:
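First, HSE-bla HeLa cells were seeded at 1500 cells/well and kept overnight at 37 C. Next, compounds were pinned in and incubated 5 h. After the FRET substrate step, CellTiter-Glo was added and luminescence read 30 min later.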

Experiment [15] in a line: qHTS assay for small molecule activators of the heat shock response signaling pathway (AID 743210; active = well fitted activation curve with a large enough effect in the signal ratio in the repeat runs, with a control signal flat, not every such curve was filed as active; the % refers to the signal ratio;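 also: HeLa cells with beta-lactamase reporter driven by heat shock elements; series mostly up to about 63 µM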). The method, boiled down:
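Reporter gene assay: HeLa cells stably bearing an HSE-bla construct, compound treatment 5 h at 37 C, LiveBLAzer substrate 2.5 h at RT, fluorescence intensity.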

Experiment [16] can be described thus: qHTS assay to identify small molecule agonists of the peroxisome proliferator-activated receptor delta (PPARd) signaling pathway - cell viability counter screen (AID 743211). Also: nearly all actives have a fitted effect of over 55% in size. An outline of the steps: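 Multiplexed format: after the 2 h room-temperature LiveBLAzer B/G FRET step, CellTiter-Glo was added to the same wells. Luminescence after 30 min gave cell viability; compound exposure was 17 h at 37C.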

Experiment [17] concerns thyroid hormone receptor (rat, GH3 cells). Description: qHTS assay to identify small molecule agonists of the thyroid receptor (TR) signaling pathway (AID 743066; calls by dose curve).
The target in experiment [18] is Peroxisome proliferator-activated receptor gamma (Homo sapiens) (UniProt P37231). Description: qHTS assay to identify small molecule agonists of the peroxisome proliferator-activated receptor gamma (PPARg) signaling pathway (AID 743094; active = well fitted activation curve with a large enough effect in the signal ratio in the repeat runs, not every such curve was filed as active; the % refers to the signal ratio). An outline of the steps: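 Quantitative HTS agonist mode: stable HEK293H line with UAS-beta-lactamase reporter under PPARg control, 17 h compound exposure at 37C, fluorescence after 1 h FRET substrate loading at room temperature.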

The structures appear in SMILES notation. Records with an inconclusive call do not appear. Values without a mark were called inactive. The source made the active and inactive calls. Unless noted, calls follow the shape of the dose curve; as a rule, active = well fitted curve in the direction sought with a large enough effect in the repeat runs; inconclusive = weak or mixed curves; inactive = no such curve, though single readings can be large; an effect the other way counts as inactive or inconclusive.

Chain of Aromatase (Homo sapiens) (P11511 whole entry, looked up): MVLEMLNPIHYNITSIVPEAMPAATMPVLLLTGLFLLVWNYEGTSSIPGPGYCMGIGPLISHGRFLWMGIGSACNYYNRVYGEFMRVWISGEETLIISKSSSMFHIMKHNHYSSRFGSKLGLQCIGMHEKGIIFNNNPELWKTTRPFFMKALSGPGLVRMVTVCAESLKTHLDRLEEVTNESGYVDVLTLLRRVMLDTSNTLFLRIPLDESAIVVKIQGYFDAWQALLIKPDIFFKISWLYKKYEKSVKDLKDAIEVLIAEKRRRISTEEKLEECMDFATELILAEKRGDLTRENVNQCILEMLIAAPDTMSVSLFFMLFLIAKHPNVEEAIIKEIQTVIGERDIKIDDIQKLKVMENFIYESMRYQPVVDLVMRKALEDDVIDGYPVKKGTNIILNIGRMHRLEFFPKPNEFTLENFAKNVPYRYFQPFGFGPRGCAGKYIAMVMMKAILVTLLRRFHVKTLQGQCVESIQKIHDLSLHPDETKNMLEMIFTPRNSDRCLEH
Chain of Estrogen receptor (Homo sapiens) (P03372 whole entry, looked up): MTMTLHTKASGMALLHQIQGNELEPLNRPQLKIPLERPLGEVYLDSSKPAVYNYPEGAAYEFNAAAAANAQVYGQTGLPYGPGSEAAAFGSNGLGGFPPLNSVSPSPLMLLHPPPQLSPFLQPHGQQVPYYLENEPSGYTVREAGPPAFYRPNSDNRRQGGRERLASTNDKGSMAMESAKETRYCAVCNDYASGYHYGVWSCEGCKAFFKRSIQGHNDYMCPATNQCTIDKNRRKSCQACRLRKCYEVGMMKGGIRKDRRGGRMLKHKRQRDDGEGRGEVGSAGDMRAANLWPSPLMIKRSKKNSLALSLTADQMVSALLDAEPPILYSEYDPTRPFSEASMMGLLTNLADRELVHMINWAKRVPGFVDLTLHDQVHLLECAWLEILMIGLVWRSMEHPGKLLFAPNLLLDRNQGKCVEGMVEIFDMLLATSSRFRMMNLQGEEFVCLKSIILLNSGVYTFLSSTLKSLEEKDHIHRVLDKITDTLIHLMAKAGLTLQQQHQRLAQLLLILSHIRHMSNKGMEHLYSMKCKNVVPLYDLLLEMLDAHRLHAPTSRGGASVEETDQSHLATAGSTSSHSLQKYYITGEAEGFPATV
Chain of Peroxisome proliferator-activated receptor gamma (Homo sapiens) (P37231 whole entry, looked up): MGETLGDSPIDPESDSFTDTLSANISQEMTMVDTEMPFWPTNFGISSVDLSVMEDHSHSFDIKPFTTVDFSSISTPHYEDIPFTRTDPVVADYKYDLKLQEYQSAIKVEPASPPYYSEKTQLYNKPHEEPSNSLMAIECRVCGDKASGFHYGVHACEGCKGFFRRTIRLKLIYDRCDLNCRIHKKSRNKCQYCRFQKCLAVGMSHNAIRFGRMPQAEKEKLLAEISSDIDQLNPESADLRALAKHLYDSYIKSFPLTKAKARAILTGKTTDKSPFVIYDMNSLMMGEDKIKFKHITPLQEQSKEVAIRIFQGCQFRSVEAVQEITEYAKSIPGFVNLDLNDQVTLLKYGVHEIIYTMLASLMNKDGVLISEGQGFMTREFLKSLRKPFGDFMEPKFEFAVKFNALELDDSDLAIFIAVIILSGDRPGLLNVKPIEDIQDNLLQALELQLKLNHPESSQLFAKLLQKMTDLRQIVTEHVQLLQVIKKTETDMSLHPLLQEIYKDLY
Chain of Aryl hydrocarbon receptor (Homo sapiens) (P35869 whole entry, looked up): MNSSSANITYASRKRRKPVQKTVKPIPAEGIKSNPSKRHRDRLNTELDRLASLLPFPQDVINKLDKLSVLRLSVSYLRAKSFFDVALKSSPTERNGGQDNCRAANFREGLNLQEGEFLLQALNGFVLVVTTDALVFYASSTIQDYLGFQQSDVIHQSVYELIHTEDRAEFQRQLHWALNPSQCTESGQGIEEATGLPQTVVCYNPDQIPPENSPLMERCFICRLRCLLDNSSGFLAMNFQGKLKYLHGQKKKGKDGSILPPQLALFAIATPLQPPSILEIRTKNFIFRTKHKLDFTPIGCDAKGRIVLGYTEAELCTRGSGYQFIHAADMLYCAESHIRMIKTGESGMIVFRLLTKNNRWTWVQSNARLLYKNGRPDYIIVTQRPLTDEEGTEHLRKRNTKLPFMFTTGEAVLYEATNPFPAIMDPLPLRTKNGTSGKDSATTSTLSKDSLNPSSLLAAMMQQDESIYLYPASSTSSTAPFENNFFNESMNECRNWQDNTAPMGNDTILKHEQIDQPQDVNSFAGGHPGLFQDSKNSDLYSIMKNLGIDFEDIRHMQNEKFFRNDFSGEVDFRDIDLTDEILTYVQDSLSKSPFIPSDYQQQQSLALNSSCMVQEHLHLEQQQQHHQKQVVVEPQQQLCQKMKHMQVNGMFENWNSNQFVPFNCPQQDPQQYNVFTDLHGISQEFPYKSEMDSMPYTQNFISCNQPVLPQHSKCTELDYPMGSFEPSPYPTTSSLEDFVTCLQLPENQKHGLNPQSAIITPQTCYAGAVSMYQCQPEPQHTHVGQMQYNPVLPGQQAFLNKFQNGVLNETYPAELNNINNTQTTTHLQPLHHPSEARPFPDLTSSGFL

Turning to `CN(C)C(=O)Oc1ccc[n+](C)c1`, the Potency result in [1], in experiment [2], in experiment [3], in experiment [5], in experiment [7] and in experiment [8] was “inactive” throughout. The Potency entry in experiment [9], in [10] and in experiment [12] was “inactive” in each case. Besides, in experiment [4], the Potency is 26.6 µM (active). Also, the compound was called inactive (in experiment [6]; with Aromatase (Homo sapiens); in [11]; in [13]; in [14]; in experiment [15]). The compound was called inactive in experiment [16].
Consider `CC(C)(C)C(=O)c1ccccc1`, for which the result (in experiment [17]; in experiment [6]; with Aromatase (Homo sapiens); in experiment [14]; in [15]; in experiment [16]) was inactive. Also, the Potency result in experiment [1], in [2], in experiment [5], in experiment [7], in experiment [8] and in experiment [9] was “inactive” in each case. For the same compound, the Potency result in [12] was “inactive”. Further, the Potency in [4] is 61.1 µM (active).
As to `CC(=O)OCC(=O)[C@@]1(O)[C@H](C)C[C@H]2[C@@H]3CCC4=CC(=O)C=C[C@]4(C)[C@@]3(F)[C@@H](O)C[C@@]21C`, the compound was classed as inactive (in experiment [17]; in experiment [6]; in the experiment with Aromatase (Homo sapiens); in [11]; in experiment [13]; in [14]). Also, the outcome in experiment [15] and in experiment [16] was inactive. Further, the Potency entry in experiment [2], in experiment [7], in experiment [8], in experiment [9], in experiment [18] and in experiment [12] was “inactive” each time.
Regarding `CC(C)(C)C(=O)Oc1ccc(S(=O)(=O)Nc2ccccc2C(=O)NCC(=O)O)cc1`, the compound was classed as inactive (in experiment [17]; in the experiment with Aromatase (Homo sapiens); in experiment [11]; in experiment [13]; in [14]; in [16]). In addition, the Potency entry in experiment [1], in experiment [2], in experiment [3], in experiment [4], in [5] and in experiment [7] was “inactive” in each case. Further, the Potency result in experiment [9], in [18], in experiment [10] and in experiment [12] was “inactive” throughout. Besides, the Potency in experiment [8] was 11.9 µM (active).
`CC(C)c1ccc2ncccc2c1`: the compound was called inactive (in experiment [17]; in [6]; in the experiment with Aromatase (Homo sapiens); in [11]; in experiment [13]; in experiment [14]). Also, the outcome in [15] was inactive. In addition, the Potency result in [1], in experiment [2], in [3], in [4], in experiment [5] and in [7] was “inactive” throughout. Further, the Potency result in experiment [8], in experiment [9] and in [12] was “inactive” each time.
As to `C=CC(=O)OCCCl`, the compound was called inactive (in [17]; in experiment [6]; with Aromatase (Homo sapiens); in experiment [11]; in [14]; in experiment [15]). For the same compound, the compound was called inactive in [16]. Also, the Potency result in experiment [1], in [2], in experiment [3], in [4], in [5] and in [7] was “inactive” throughout. For the same compound, the Potency entry in [9], in experiment [18], in experiment [10] and in [12] was “inactive” in each case.
On to `CC(C(=O)O)c1cccc(Oc2ccccc2)c1` (stereo not given), for which the outcome (in experiment [17]; in [6]; with Aromatase (Homo sapiens); in experiment [11]; in experiment [13]; in [14]) was inactive. In addition, the outcome in [16] was inactive. Also, the Potency entry in experiment [2], in experiment [8] and in [9] was “inactive” throughout.
Consider `CN(C)[C@@H]1C(=O)C(C(=O)NCN2CCCC2)=C(O)[C@@]2(O)C(=O)C3=C(O)c4c(O)cccc4[C@@](C)(O)C3C[C@@H]12` (stereo not given in full), for which the compound was called inactive (in experiment [17]; in experiment [6]; in the experiment with Aromatase (Homo sapiens); in [11]; in experiment [13]; in experiment [14]). Besides, the outcome in [15] and in experiment [16] was inactive. The Potency entry in experiment [2], in [7], in experiment [8], in experiment [9], in experiment [18] and in experiment [10] was “inactive” in each case. The Potency result in [12] was “inactive”.
